Laboratory results published in PubChem BioAssay AID1851 (National Center for Advancing Translational Sciences (NCATS), 2009).
The whole screen tested about 16,000 compounds, of which about 2,600 (16%) were called active. Not shown: some 20% with an inconclusive outcome. Calls follow the shape of the dose curve; as a rule, active = well fitted curve in the direction sought with a large enough effect; inconclusive = small, poorly fitted or top-dose-only effect, or effect the other way; inactive = no such curve, though single readings can be large or run the other way. The list is a sample of the results.

Biological target: Cytochrome P450 2D6 (Homo sapiens) (UniProt P10635)
Experiment: Cytochrome panel assay with activity outcomes
Settings: recombinant CYP, pro-luciferin dealkylation, luminescence, p450-cyp2d6; series mostly up to 57.1 µM; activity, negative = inhibition: at the top concentration
% is scaled to controls: 0 for no effect and ±100 for the full control effect.

Sequence of Cytochrome P450 2D6 (Homo sapiens) (P10635 whole entry, looked up): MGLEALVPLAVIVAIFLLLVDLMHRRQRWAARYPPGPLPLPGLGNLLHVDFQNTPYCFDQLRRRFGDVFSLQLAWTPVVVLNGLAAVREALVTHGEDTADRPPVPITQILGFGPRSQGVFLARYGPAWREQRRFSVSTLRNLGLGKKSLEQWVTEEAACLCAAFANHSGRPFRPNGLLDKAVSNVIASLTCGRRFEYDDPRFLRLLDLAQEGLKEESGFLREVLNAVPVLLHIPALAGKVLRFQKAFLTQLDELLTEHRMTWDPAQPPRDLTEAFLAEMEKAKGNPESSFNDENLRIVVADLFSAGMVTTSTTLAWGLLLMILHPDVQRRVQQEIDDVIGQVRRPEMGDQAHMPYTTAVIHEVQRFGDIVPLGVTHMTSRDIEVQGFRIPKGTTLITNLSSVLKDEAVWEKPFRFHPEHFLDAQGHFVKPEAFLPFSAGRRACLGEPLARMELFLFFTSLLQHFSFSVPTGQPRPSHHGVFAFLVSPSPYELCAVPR

activity, negative = inhibition, inactive:
O=C(Nc1cccc(F)c1)/C(=C\c1ccco1)NC(=O)c1cccs1 4.82%
CCOc1ccc(NC(=S)NC(=O)/C=C/c2ccc(OC)c(OC)c2)c([N+](=O)[O-])c1 11.2%
Cc1ccc(S(=O)(=O)N[C@H](C(=O)O)C(C)C)cc1 3.72% [at 11.4 µM]
Cc1ccc(CNC(=O)Cc2csc(Nc3nc(=S)[nH]c4ccccc34)n2)cc1 -28.3%
CC1(C)S[C@@H]2[C@H](NC(=O)[C@@H](NC(=O)N3CCNC3=O)c3ccccc3)C(=O)N2[C@H]1C(=O)O -1.37% [at 25.6 µM]
COC(=O)Nc1nc2ccc(SC(C)C)cc2[nH]1 -3.07% [at 25.6 µM]
COc1ccc(NC2=NC(=S)N(c3ccc(C)cc3)C23CCCCC3)cc1 23%
CCc1ccc(C(=O)N2CCC(c3nc4ccccc4s3)CC2)cc1 -8.73%
COc1cccc(/C=N/NC(=O)CSc2nnc(C)n2-c2ccccc2)c1O -8.6%
CN1C(=O)C(CC(N)=O)N(NC(=O)c2ccc(Cl)cc2)C1=S (centres undefined) 6.45%
Cc1ccc(Cn2ccc(NC(=O)c3cc4nc(-c5ccco5)cc(C(F)(F)F)n4n3)n2)cc1 5.06%
COCCNC(=O)C1CCN(S(=O)(=O)N2CCC3(CC2)OCCO3)CC1 24.2%
CS(=O)(=O)N1CCN(c2c(Cl)cccc2[N+](=O)[O-])CC1 -12.4%
CCSc1nc2c(c(=O)[nH]1)C(c1ccncc1)C(C(=O)OC(C)C)=C(C)N2 (centres undefined) -20.1%
N[C@@H](Cc1[nH]nc2ccccc12)C(=O)O 3.39% [at 11.4 µM]
Cc1[nH]n(-c2ccc(S(=O)(=O)O)cc2)c(=O)c1N=Nc1ccccc1 16.9% [at 11.4 µM]
COCc1nc2c([nH]1)c(=O)n(C)c(=O)n2CC(C)C 5.94%
S=C1N(c2ccccc2)C(c2ccc(Cl)cc2)N2CCCN12 (centres undefined) -9.66%
O=c1c2ccccc2nc2n1C(CSc1ccc(F)cc1)CN2 (centres undefined) 0.0903%
NC(=O)C[C@H](NC(=O)Cc1ccc(O)cc1O)C(=O)O 5.57%
OC[C@@H](O)COc1cccc2ccccc12 8.76%
COCC(=O)N1CCC2(CC1)CN(C(=O)Nc1ccc(OC)cc1)C2 -6.27%
COc1cccc2cc(NC(=O)C3CCCCC3)c(=O)oc12 5.46%
CC(=O)N(O)CCCCCNC(=O)CCC(=O)N(O)CCCCCNC(=O)CCC(=O)N(O)CCCCCN 2.63% [at 25.6 µM]
Cc1cccc(NC2(C(F)(F)F)N=C(c3ccccc3)NC2=O)n1 (centres undefined) 19.5%
CCOC(=O)c1cc2c(C(F)(F)F)cc(-c3ccccc3)nc2o1 -0.763%
Cc1cc(N2C(=O)C(O)=C(C(=O)c3cccs3)C2c2cccc(O)c2)no1 (centres undefined) -3.43%
Cc1cc(C)nc(NN2C(=O)/C(=C/c3ccccc3)SC2=S)n1 20%
CCOC(=O)c1cc(NC(=O)c2ccc(OC)cc2)c(=O)oc1-c1ccccc1 -16.4%
Cn1c(=O)c(-c2cccs2)nc2cnc(Oc3ccccc3)nc21 1.93%
Cc1noc(C)c1C(=O)N1CCC2(CC1)CN(c1ccccc1)C2 -7.99%
COC(=O)c1cc(OC)c(OC)cc1NC(=O)CSc1ccccc1 4.67%
CCC(=O)Nc1cccc(NC(=O)CSc2nnnn2Cc2ccccc2)c1 -19.3%
CC(=O)Nc1ccc2c(c1)/C(=C/c1ccc([N+](C)(C)C)cc1)c1ccccc1-2 -4.76% [at 11.4 µM]
CO/N=C\[C@@H](NS(=O)(=O)c1ccc(C)cc1)[C@H](C)/C=C\CC(=O)OC -13.5% [at 11.4 µM]
COc1ccc(C(=O)[C@H](Br)[C@H](Br)C(=O)O)cc1 -14.6% [at 11.4 µM]
COc1ccc(NC(=O)c2cc(-c3cccnc3)nc3ccc(C)cc23)cc1OC 8.76%
C[C@@]12C=CC(=O)C=C1CC[C@@H]1[C@@H]2[C@H](O)C[C@]2(C)[C@@H]1CC[C@]2(O)C(=O)CO -2.91% [at 25.6 µM]
CCN(C(=O)CSc1nc2cc(C(=O)OC)ccc2c(=O)n1Cc1ccco1)c1cccc(C)c1 -23.1%
NC(=O)C1=CN([C@@H]2O[C@@H](COP(=O)(O)OP(=O)(O)OC[C@@H]3O[C@H](n4cnc5c(N)ncnc54)[C@@H](OP(=O)(O)O)[C@@H]3O)[C@H](O)[C@@H]2O)C=CC1 5.16%
CC(=O)CC(=O)Nc1ccc2ccccc2c1 15.5% [at 11.4 µM]
O=c1c(-c2ccc(Cl)cc2)nc2cncnc2n1Cc1ccccc1Cl -1.46%
COc1ccc(-n2c(=O)c(-c3cn(C)c4ccccc34)nc3cncnc32)cc1 -5.82%
Cn1cc(-c2nc3cnc(N4CCNCC4)nc3n(-c3ccccc3)c2=O)c2ccccc21 -8.56%
O=C(O)[C@@H]1[C@H](C(=O)O)[C@H]2C(=O)C=C[C@H]1N2Cc1ccccc1 3.08% [at 11.4 µM]
O=C(Nc1nnc(SCc2ccc(Cl)cc2Cl)s1)C1COc2ccccc2O1 (centres undefined) -7.07%
Cc1c(/C=N/NC(=O)c2ccc3c(c2)OCO3)cnn1C -7.96%
CC(C)n1c(O)c(/C=C2\C=Nc3ccccc32)sc1=Nc1ccccc1 -18%
COCCCNC(=O)C1C2C=CC3(CN(Cc4ccc(C)cc4)C(=O)C13)O2 (centres undefined) 5.74%
C=CCn1c(SCc2ccc3c(c2)OCO3)nc2scc(-c3ccco3)c2c1=O -7.87%
O=c1cnc2cnc(Oc3cccc(Cl)c3)nc2n1C[C@H]1CCCO1 -10.4%
Cc1ccc(CCN2CC(C(=O)NC3CCCC3)CC2=O)cc1 (centres undefined) -9.43%
O=C(Nc1ccccc1)N1CCCC(c2nc(-c3ccc(F)cc3)no2)C1 (centres undefined) -28.6%
CC(C)c1ccc(-c2nnn(CCC(=O)O)n2)cc1 6.28%
NC(N)=N/N=C\c1ccc(O)c(C(=O)O)c1 13.4% [at 11.4 µM]
COc1ccc(Sc2nc3ccccc3n3c(C(F)(F)F)nnc23)cc1 -12.8%
C[C@@]1(CCOCc2ccccc2)NC(=O)NC1=O -5.74% [at 11.4 µM]
O=c1c(-c2ccc(F)cc2)nc2cnc(Nc3ccccc3)nc2n1Cc1cccs1 8.67%
Cc1sc2ccccc2[n+]1CCC(C)S(=O)(=O)[O-] (centres undefined) 10.3%
COc1ccc(-c2csc(NC(=O)Cn3nc(C)cc3C)n2)cc1 -0.175%
Cc1nn(C(C)C(=O)Nc2ccc(Cl)cn2)c(C)c1[N+](=O)[O-] (centres undefined) -6.4%
O=C(CNCCO)N1CCc2ccccc21 -26.9%
CNC(=O)COC(=O)c1cc2c(C)nn(-c3ccc(F)cc3)c2s1 -18.4%
Cc1ccc(-n2c(CCC(=O)O)ccc2-c2cccs2)cc1C 3.62%
S=c1[nH]nc(CCc2ccccc2)n1Cc1ccccc1 -22.7%
Cc1ccc(/C=C/c2ccc(=O)n(Cc3ccc(Cl)cc3Cl)n2)cc1 7.32%
Nc1nnc(C(c2ccccc2)c2ccccc2)s1 -4.84%
COc1ccc(NC(=O)N2CC[C@@]3(CCCN(C(=O)c4c(C)noc4C)C3)C2)cc1 18.1%
O=C(c1ccc2c(=O)n(Cc3ccco3)c(=S)[nH]c2c1)N1CCN(c2ccccc2)CC1 -19.2%
CC(C)(C)NC[C@@H](O)c1ccc(O)c(CO)n1 -1.17% [at 11.4 µM]
CC(C)[C@@H]1NC(=O)[C@H](CCCCN)NC(=O)[C@H](Cc2c[nH]c3ccccc23)NC(=O)[C@H](Cc2ccc(O)cc2)NC(=O)[C@H](C)N(C)C(=O)[C@H](Cc2ccccc2)NC1=O 2.29%
CCn1c2ccccc2c2cc(/C=N/n3cn[nH]c3=S)ccc21 -7.55%
Cc1ccc(C(=O)ON=C2CCN(S(=O)(=O)c3ccccc3)CC2)cc1 -18%
CCOc1ccc(C(F)(F)F)cc1NC(C)=O -26.1%
COC(=O)c1ccc(C#CC(NP(=O)(c2ccccc2)c2ccccc2)c2ccccc2)cc1 (centres undefined) -5.92%
CCOC(=O)CSc1nnc(CNC(=O)c2ccc(OC)cc2)n1C1CCCCC1 19.4%

AC50, inactive:
Cc1nc(N=Nc2cc(S(=O)(=O)O)ccc2S(=O)(=O)O)c(COP(=O)(O)O)c(C=O)c1O

AC50, active:
COc1ccccc1CNc1ncncc1-c1ccccc1C(F)(F)F 2 µM
COc1ccc2[nH]cc(CCNc3nc(-c4cccnc4)nc4ccccc34)c2c1 6.31 µM
CC(=O)c1cn(CC(=O)Nc2c(C)cccc2C)c2ccccc12 7.94 µM
Cn1c(-c2ccc(F)cc2)cnc1NCc1ccc(F)cc1 0.0355 µM
CC(C)C(=O)NCCc1nc2ccccc2n1CCCOc1ccc(Cl)cc1 3.16 µM
Cc1cc2ccccc2n1CCNC(=O)c1ccccc1 2.51 µM
COc1ccc(CNc2ccnc(-c3ccccc3CN(C)C)n2)c(OC)c1 1 µM
c1ccc(-c2nc(N3CCCCCC3)nc(-n3ccnc3)n2)cc1 14.1 µM
FC(F)(F)c1ccccc1-c1cncnc1NCCc1cnc[nH]1 12.6 µM
CC(=O)NCCNc1nc(-c2ccc3c(c2)OCO3)nc2ccccc12 12.6 µM
Cc1ccc(C(=O)C2CCNCC2)cc1 1.41 µM
COCC(=O)N1CCC[C@@]2(CCN(C(c3ccccc3)c3ccccc3)C2)C1 6.31 µM
COc1cccc(-c2cc(NCc3ccccc3OC)ncn2)c1 15.8 µM
COc1cccc(CNCc2ccc(SC)cc2)c1OC 3.16 µM
CCNc1ncc2nc(-c3ccccc3)c(=O)n(CCC#N)c2n1 0.501 µM
CSC1(SC2=NCCN2)SC2(NCCN2)S1 3.98 µM
O=C(Nc1cccc(Cl)c1)N1CCN2C(=O)c3ccccc3C12c1ccccc1 (centres undefined) 10 µM
N=c1n(CCN2CCOCC2)c2ccccc2n1CC(=O)c1ccc(Cl)c(Cl)c1 2 µM
CN(C)CCCN1c2ccc3ccccc3c2Sc2cccc(Cl)c21 0.501 µM
COc1cccc(C(=O)N(C)c2nnc(-c3ccncc3)s2)c1 2 µM
CCN(CCCNC(=O)CC(C(=O)N1CCc2ccccc21)n1ccnc1)c1ccccc1 (centres undefined) 3.98 µM
Clc1cc2c(c(CSC3=NCN(CC4CC4)CN3)c1)OCOC2 0.2 µM
